GLP-1R agonist: activates the human GLP-1 receptor; P43220; HEK293 GLP-1R CRE-luciferase, luminescence, 4-6 h; cells express a hypersensitive GLP-1R form; Potency, µM (highest dose often 45.6 µM), for the others: at the top dose activation, actives largely listed as activators; hit rate 0.007% among 380,000; AID 624172; further: % of control where 0% means no effect
TrxR1 substrate: rat thioredoxin reductase 1 substrate activity; Potency, µM (titrated, usually from 114 µM), for the others: at the top dose activity change, negative = substrate turnover; AID 588456; hit rate 0.01% among 390,000; purified TrxR1 substrate turnover, NADPH consumption readout; further: on the % scale 0 is the no-effect control and ±100 the full control effect; nearly all actives have a fitted effect of over 50% in size
Target sequence (O89049 whole entry, looked up): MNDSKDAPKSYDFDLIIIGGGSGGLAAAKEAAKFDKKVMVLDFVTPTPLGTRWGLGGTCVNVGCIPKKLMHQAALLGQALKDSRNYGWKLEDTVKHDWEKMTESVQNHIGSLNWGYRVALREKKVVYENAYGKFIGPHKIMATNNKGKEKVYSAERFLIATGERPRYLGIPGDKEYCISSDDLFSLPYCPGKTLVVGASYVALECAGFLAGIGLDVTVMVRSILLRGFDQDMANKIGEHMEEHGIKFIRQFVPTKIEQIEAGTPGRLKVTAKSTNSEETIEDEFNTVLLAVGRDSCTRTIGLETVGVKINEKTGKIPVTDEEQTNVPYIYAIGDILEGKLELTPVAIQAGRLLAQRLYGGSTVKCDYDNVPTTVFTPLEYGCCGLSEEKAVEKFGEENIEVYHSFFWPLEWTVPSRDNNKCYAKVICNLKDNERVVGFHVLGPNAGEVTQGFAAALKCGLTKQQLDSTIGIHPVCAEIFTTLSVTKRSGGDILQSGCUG
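Rat TrxR1, dispensed at 90 nM, was prereduced with 400 uM NADPH (final) for 5 min at ~22 deg C, then incubated with compound 15 min before 400 uM selenite. A first-read NADPH fluorescence drop versus no-compound background flagged substrates.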
rTrxR1 inhibitor: rat TrxR1 inhibition; O89049; recombinant rTrxR1, NADPH fluorescence consumption, selenite substrate; Potency, µM (top dose mostly 114 µM), for inactives: at the top dose activity change, negative = inhibition, most hits filed as inhibitors; hit rate 1% among 390,000; further: on the % scale 0 is the no-effect control and ±100 the full control effect; nearly all actives have a fitted effect of over 65% in size
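Rat TrxR1 (90 nM in the dispensed reagent) was pre-reduced with 400 uM NADPH for 5 min at room temperature, then incubated with compound for 15 min. After 400 uM selenite was added, NADPH fluorescence (Ex 340/Em 450 nm) was followed for 8 min.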
IDH1 R132H inh: blocks human mutant IDH1 R132H enzyme | IDH1-R132H enzyme, NADPH consumption, diaphorase/resazurin fluorescence | O75874 | hit rate 0.093% among 390,000 | Potency, µM (titrated, usually from 76.6 µM), for the others: top-dose activity change, negative = inhibition, hits mostly inhibitors; further: on the % scale 0 is the no-effect control and ±100 the full control effect; nearly all actives have a fitted effect of over 65% in size
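IDH1-R132H (0.5 ug/mL dispensed) in pH 7.5 Tris buffer was preincubated 30 min with compound, then given a substrate mix of 0.016 mM NADPH and 2 mM alpha-KG for 80 min at room temperature; remaining NADPH was read by diaphorase/resazurin fluorescence.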
GLP1R cytotox: cytotoxic in the GLP-1 receptor inverse agonist counter-screen; hit rate 0.13% among 410,000; HEK293 cAMP-luciferase reporter cells, luminescence, 24 h; AID 624418; Potency, µM (doses to about 38.3 µM), for the others: top-dose activity change, negative = inhibition, actives largely listed as inhibitors;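 further: loss of luciferase light is scored as toxicity; on the % scale 0 is the no-effect control and ±100 the full control effect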
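To flag toxic compounds, the library was rerun on cells for 24 hr at 37 deg C and 5% CO2. Viability-linked luminescence was captured 12 min after adding luciferase detection reagent.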
GLP-1R inv ag: GLP-1 receptor (human) inverse agonism; P43220; HEK293 GLP-1R CRE-luciferase, luminescence, 24 h; GLP-1R form is constitutively active; hit rate 1.6% among 410,000; Potency, µM (doses to about 38.3 µM), inactives show at the top dose activity change, negative = inhibition, usual class: inhibitors; further: on the % scale 0 is the no-effect control and ±100 the full control effect; nearly all actives have a fitted effect of over 55% in size
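Inverse agonists were sought by their lowering of basal cAMP reporter luciferase output in HEK293 cells stably carrying constitutively active human GLP-1R, after 24 h compound treatment.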
* = called active by the depositor; ? = inconclusive; . = no result shown; [ ] = another dose, or the depositor's remark. An excerpt weighted towards active compounds, which were near 2.7% of everything screened. The call rests on the fitted dose curve; in most records, active means well fitted curve in the direction sought with a large enough effect; inconclusive means small, poorly fitted or top-dose-only effect, or another doubt; inactive means no such curve, though single readings can be large; an effect the other way counts as inactive or inconclusive. Potency means the concentration at half of the fitted maximal effect.

SMILES	GLP-1R agonist	TrxR1 substrate	rTrxR1 inhibitor	IDH1 R132H inh	GLP1R cytotox	GLP-1R inv ag
CCCc1nnc(NC(=O)c2cc(=O)c3cc(C)c(C)cc3o2)s1	.	-3.3%	-4.7%	3.8%	8.7%	16.4%
COCCN1Cc2cc3cc(C)ccc3nc2SC1=Nc1cccc(OC)c1	12.5%	-3.2%	-20.9%	6.2%	-2.1%	?
Cc1ccc(Cc2c(-c3cccc(Cl)c3)nc3cc(C)c(Br)c(C)n23)cc1	1.5%	.	.	.	5.7%	3.16µM*
Cc1cc(C)c(NC(=O)Cn2ccn(-c3cccc(Cl)c3)c(=O)c2=O)c(C)c1	.	3.4%	20.4%	-18.2%	1.3%	7.9%
OC(CNc1ccccc1)Cn1ccc2ccccc21 (configuration not stated)	2.9%	-14.9%	18.7%[57.1 µM]	6.1%	0.3%	11.2µM*
Cc1nc2c(sc(=S)n2Cc2ccco2)c(=O)n1CC(=O)Nc1cc(F)ccc1F	-4.4%	-3.6%	1.7%	0.4%	-9.8%	1.41µM*
COc1cc(-c2nn3c(C4CCCCC4)nnc3s2)cc(OC)c1OC	1.7%	10.9%	19.9%	0.8%	17.2%	40.9%
O=C(O)/C=C/C(=O)NNC(=O)c1ccccc1Br	-4.9%	1.7%	-3.8%	8.6%	6.0%	0.0%
C/C(=C\[C@@H](NP(=O)(c1ccccc1)c1ccccc1)c1ccccc1)CO[Si](c1ccccc1)(c1ccccc1)C(C)(C)C	-5.3%	-0.9%	-1.6%	-5.0%	-12.3%	7.94µM*
NC(Cc1ccccc1)c1csc(Nc2ccc(C(=O)c3ccccc3)cc2)n1 (configuration not stated)	-3.1%	.	.	.	?	10µM*
COc1cc(NS(=O)(=O)c2ccc(OC)c(C)c2C)c(OC)cc1Cl	2.3%	-1.0%	8.6%	10.1%	-22.0%	3.98µM*
Cc1cc(O)c(/C=N/Nc2ccc(F)cc2)c(=O)o1	3.7%	-9.8%[57.1 µM]	-13.8%[57.1 µM]	-14.4%	?	1.78µM*
C=C(C)CNC(=S)N/N=C/c1ccc(N2CCOCC2)cc1	22.3%	49.1%	1.6%	-6.1%	?	10µM*
C=CCNc1oc(-c2ccc(Cl)cc2)nc1C#N	-2.7%	-2.9%	?	.	.	.
Cc1cc2n(n1)SC(Nc1cc(Cl)ccc1Cl)N2 (configuration not stated)	3.0%	1.3%	7.08µM*	4.0%	?	?
CCCCN1CC(COCc2ccccc2)Oc2ccccc2S1(=O)=O (configuration not stated)	8.4%	-2.8%	29.6%	7.3%	15.0%	11.2µM*
CCn1ncc(Br)c1C(=O)Nc1ccc(C(C)C)cc1	?	-11.1%	1.2%	0.5%	3.2%	8.91µM*
O=[N+]([O-])c1cc([N+](=O)[O-])c2nonc2c1Nc1ccccc1O	-4.2%	-14.2%	-22.2%	0.2%	-26.5%	-20.1%
Cc1cc2n(n1)CCCN2C(=O)Nc1ccc(C)c(Cl)c1	.	2.4%	11.4%	.	-1.3%	1.8%
COc1ccc(CCNS(=O)(=O)c2ccc(N3CCCCS3(=O)=O)cc2)cc1	.	0.8%[57.1 µM]	4.9%[57.1 µM]	12.0%	-0.8%	-20.8%
COc1ccc(CNC(=O)CN2CCN(C(c3ccccc3)c3ccccc3)CC2)cc1	17.0%	-3.5%	18.0%	-0.3%	-13.7%	12.6µM*
N=c1c2c(ncn1Cc1ccco1)Oc1c(ccc3ccccc13)C2c1ccccc1 (configuration not stated)	17.6%	-0.1%	-7.2%	-6.4%	?	3.98µM*
O=C1C(Br)=C(c2ccccc2)C(c2ccccc2)=C1c1ccccc1	-1.7%	-8.0%	0.708µM*	5.5%	10.6%	-17.7%
O=C(O)CCCC/C=C(\c1ccccc1)c1cccnc1	4.1%	.	.	.	.	.

Source: PubChem (National Center for Advancing Translational Sciences (NCATS))
